# Experimental data published in PubChem BioAssay (NCI).
# About 79,000 compounds went through this panel and 15% of them were active in at least one assay; those are over-represented in the sample as a whole. A number with no mark means an inactive call. The source made the active and inactive calls. No stated cut-off is given here; in the data, active means growth inhibition above about 70%; inactive means the rest.
# Test: NCI Yeast Anticancer Drug Screen. Data for the sgs1 mgt1 strain (AID 161);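 further: 0% = growth of cultures given vehicle only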
# Conditions: S. cerevisiae sgs1 mgt1 strain, at 5.0 µM (retest, dose inferred, filed as 0.5), active compounds read high
# Outline: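 Read-out: growth inhibition vs vehicle controls. Cells: mutant yeast strain deficient in DNA damage repair.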
row,SMILES,growth inhibition
1,Oc1c(Br)cc(Cl)cc1Br,4%
2,COc1ccc(C2Oc3ccc(Cl)cc3C=C2[N+](=O)[O-])cc1OC (stereo not given),86% (active)
3,COC(=O)C(=O)CC(=O)c1cccc(Cl)c1,18%
4,O/N=C(/C[N+]12CN3CN(CN(C3)C1)C2)c1ccc(I)cc1,-4%
5,COc1cc(CCN=Cc2cc(Cl)cc(Cl)c2O)c([N+](=O)[O-])cc1OC,53%
6,COc1ccc2c(c1OC)C1=C(C2=O)c2cc3c(cc2CCN1)OCO3,9%
7,CC(C)(C)[Si](C)(C)OCC1OC(n2cc(I)c(N)nc2=O)C(O[Si](C)(C)C(C)(C)C)C1O[Si](C)(C)C(C)(C)C (stereo not given),85% (active)
8,O=S(=O)(Nc1ccccn1)c1ccc(NCc2c3ccccc3nc3cc(Cl)ccc23)cc1,-2%
9,OCc1ccc2c(c1)CC1(C2)Cc2cc3c(cc2C1O)CCC3 (stereo not given),3%
10,COc1cc(C(c2cc3c(cc2O)OCO3)N2CCOCC2)ccc1O (stereo not given),-2%
11,CCCCCCCCCCCCCCSC(=N)N,100% (active)
12,Cc1ccccc1NC(=S)Nc1ccccc1O,0%
13,c1cc2cc(Cc3ccc4[nH]ccc4c3)ccc2[nH]1,25%
14,N=C(N)c1ccc(-c2ccc(-c3ccc(C(=N)N)cc3)o2)cc1,1%
15,O=c1oc2c/c(=C\c3ccccc3)c(=O)c3cccc1c3-2,12%
16,CCCCCCCC(=O)/C=C/c1ccc(C)cc1,-69%
17,COc1ccc(CCC2(C)OCCC(C)O2)cc1 (stereo not given),16%
18,O=C(O)C(SC1=NNC2(C(=O)N1)c1ccccc1-c1ccccc12)SC1=NNC2(C(=O)N1)c1ccccc1-c1ccccc12,2%
19,CC1(C)NNC(=S)NN1,4%
20,O=C([O-])c1ccccc1[I+]c1ccc(C2CCCCC2)cc1,22%

row,SMILES,growth inhibition
1,ClC1=C(Cl)C(Cl)(C(Cl)(Cl)Cl)C(Cl)=C1Cl,99% (active)
2,Cn1nc(N)c2cccnc21,-1%
3,CC(C)(C)c1ccc(-n2c3nc(=O)n(-c4ccccc4C(F)(F)F)c(=O)c-3cc3ccccc32)cc1,10%
4,C/C(=N\Nc1ccccn1)c1ccccn1,57%
5,COc1ccc2c(C)cc(N/N=C(\C)c3ccccn3)nc2c1,7%
6,CC([NH-])C(=O)O.[Cu+2].[NH-]C(Cc1cnc[nH]1)C(=O)O (stereo not given),-3%
7,COc1ccc(C)cc1NC(=O)ON=C1CCCCC1,47%
8,Oc1c(N(Cc2ccccc2)Cc2ccccc2)ccc2cccnc12,-1%
9,Cc1ccc2[nH]c3cc4ccncc4cc3c2c1,-15%
10,Cc1ccc2nn(-c3ccc(O)cc3)nc2c1,7%
11,Oc1ccc2c(ccc3ccccc32)c1,0%
12,ClCc1ccc2ccc3ccc(CCl)nc3c2n1,65%
13,CC(=O)c1c(O)c2ccc(Cl)cc2[nH]c1=O,79% (active)
14,O=C(c1ccc(Cl)cc1)c1ccc(OCCCOc2ccc(C(=O)c3ccc(Cl)cc3)cc2)cc1,-18%
15,C=C1CC2(C[C@@H](c3ccccc3)O[C@@H](c3ccccc3)C2)OC1=O (stereo not given in full),2%
16,O=C(N=Nc1c(O)[nH]c2ccccc12)C(O)(c1ccccc1)c1ccccc1,21%
17,C/C(=N\O)c1ccc2c3c(ccc([N+](=O)[O-])c13)CC2,-9%
18,N#CS/C(Cl)=C(/C(Cl)=C(Cl)Cl)[N+](=O)[O-],-3%
19,N#C/C(=C1C=C/C(=N/O)C=C/1Cl)c1ccccc1,4%
20,O=C1/C(=C/c2ccc(Cl)c(Cl)c2)CN(C(=O)CCN2CCOCC2)C/C1=C\c1ccc(Cl)c(Cl)c1,99% (active)
